According to PubChem BioAssay (EPA / NIEHS):
Values joined by “and” are separate entries in the source; they are usually repeats but may differ in a detail not shown here. Identical values can stand only once. Inconclusive results are not listed. Where a structure was tested more than once in an assay, its records may differ in their call. Active and inactive are the calls of the source. Rule for the calls, unless noted: active = hit-call score of the fitted dose curve at least 0.9, where 1 is the maximum; inactive = score below 0.9.

Key:
[1] = CCTE_Mundy_HCI_Cortical_Synap_Neur_Matur_NeuriteSpotCountPerNeuron: CCTE's Synaptogenesis and Neurite Maturation Assay in rat cortical cells for Neurite Spot Count per Neuron Count, Mundy Lab (AID 2284215)
Procedure, shortened: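 Read-out: neurite-associated synaptophysin puncta per neuron, imaged by high-content analysis after MAP2, synaptophysin and Hoechst staining. Rat primary cortical cultures, dosed DIV 7 through DIV 12; DMSO served as baseline.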

[2] = TAMU_PeakParms_SingleDonor1434_Chronotropy: Texas A&M University (TAMU) 1.5-hr Human Induced Pluripotent Stem Cell (iPSC)-derived Cardiomyocytes Calcium (Ca+2) Flux Assay for Cardiotoxicity: Chronotropy (changes in peak frequency) (AID 2284217); conditions: actives raise or lower the signal
Procedure, shortened: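 Beat frequency of single-donor iPSC cardiomyocytes was recorded through a calcium-sensitive dye 1.5 hours after exposure to four concentrations up to 100 uM. An EC05 point of departure was derived.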

[3] = CCTE_Mundy_HCI_Cortical_Synap_Neur_Matur_SynapseCount: CCTE's Synaptogenesis and Neurite Maturation Assay in rat cortical cells for Synapse Count, Mundy Lab (AID 2284218)
Procedure, shortened: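 Primary rat cortical culture; AraC DIV 5 to arrest glia; compound + media change DIV 7; terminated DIV 12. PFA/Hoechst fix, anti-MAP2 + anti-synaptophysin immunostain; HCI synapse count/neuron; DMSO = baseline.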

[4] = CCTE_Mundy_HCI_hN2_NOG_NeuriteCount: CCTE's Neurite Outgrowth Assay in human hN2 cells for Neurite Count, Mundy Lab (AID 2284219; active = hit-call score of the fitted dose curve at least 0.9, where 1 is the maximum)
Procedure, shortened: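 In this morphology assay, hNP1-derived neurons received test chemical 2 h post-plating and were fixed two days later in warm paraformaldehyde/sucrose containing Hoechst 33342. Neurites, labelled by rabbit anti-βIII-tubulin (1:800) and Alexa Fluor-488 (1:500), were counted automatically.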

[5] = CCTE_Mundy_HCI_hN2_NOG_NeuriteLength: CCTE's Neurite Outgrowth Assay in human hN2 cells for Neurite Length, Mundy Lab (AID 2284220; active = hit-call score of the fitted dose curve at least 0.9, where 1 is the maximum)
Procedure, shortened: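 Using βIII-tubulin immunofluorescence and Hoechst nuclear counterstain, this component quantifies neurite length in hNP1-derived neurons.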

[6] = CCTE_Mundy_HCI_hN2_NOG_NeuronCount: CCTE's Neurite Outgrowth Assay in human hN2 cells for Neuron Count, Mundy Lab (AID 2284221; active = hit-call score of the fitted dose curve at least 0.9, where 1 is the maximum)
Procedure, shortened: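 Read-out is the number of betaIII-tubulin-positive neurons imaged by automated high-content analysis, with DMSO as negative control.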

[7] = CCTE_Mundy_HCI_Cortical_Synap_Neur_Matur_CellBodySpotCount: CCTE's Synaptogenesis and Neurite Maturation Assay in rat cortical cells for Cell Body Spot Count, Mundy Lab (AID 2284223)
Procedure, shortened: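 Read-out: cell body-associated synaptophysin puncta per neuron, imaged after MAP2, synaptophysin and Hoechst staining. Rat cortical cells, AraC DIV 5, chemical dosing DIV 7, fixation DIV 12. Activity fitted in positive direction relative to DMSO baseline.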

[8] = CCTE_Mundy_HCI_hNP1_Pro_ResponderAvgInten: CCTE's Proliferation Assay in human neuroprogenitor cells, Mundy Lab (AID 2284224; active = hit-call score of the fitted dose curve at least 0.9, where 1 is the maximum;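 note: human neural progenitor cells hNP1 derived from WA09 embryonic stem cells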)
Procedure, shortened: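 Human neuroprogenitors (hNP1, WA09 lineage) receive test chemical after 40 to 44 hours of attachment. A four-hour BrdU pulse begins twenty hours later, followed by fixation and high content imaging; signal is referenced to DMSO controls.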

[9] = UKN4_HCS_LUHMES_cell_viability: Viability Assessment in the University of Konstanz (UKN) Leist Lab Neurite Outgrowth Assay in human LUHMES cells (UKN4) (AID 2284232)
Procedure, shortened: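 Fluorescence intensity from high-content imaging of Hoechst H-33342/calcein-AM-stained cells served as the viability read-out. Human LUHMES precursors were differentiated 2 days, replated and treated 24 h; curves were fitted bidirectionally against DMSO.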

[10] = UKN2_HCS_IMR90_cell_viability: Viability Assessment in the University of Konstanz (UKN) Leist Lab Neural Crest Cell Migration Assay in human induced IMR90 Pluripotent Stem Cells (UKN2) (AID 2284233);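 note: viability of neural crest cells differentiated from IMR90 iPSC measured by calcein-AM fluorescence imaging; cells exposed to compound for 24 h after a 24 h migration phase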
Procedure, shortened: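 iPSC-derived (IMR90) neural crest cells seeded around silicone stoppers on PLO/laminin/fibronectin; after 24 h migration in N2-S with EGF/FGF, chemical added for 24 h. Calcein-AM/Hoechst stained 30 min, high-content imaged; bidirectional fit versus DMSO.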

[11] = TAMU_HCS_1.5hr_SingleDonor1434_Cytotoxicity: Cytotoxicity Assessment using High-content Screening (HCS) Fluorescent Imaging for the Texas A&M University (TAMU) 1.5-hr Human Induced Pluripotent Stem Cell (iPSC)-derived Cardiotoxicity Assay (AID 2284234; active = hit-call score of the fitted dose curve at least 0.9, where 1 is the maximum)
Procedure, shortened: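 Human iPSC-derived cardiomyocytes dosed at 0.2, 1, 10, 100 uM final (0.5% DMSO) for 90 min at 37 C. Hoechst 33342-stained nuclei counted by 10x high-content imaging; POD is EC10, a 10% drop in total cell count versus DMSO.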

[12] = CCTE_Mundy_HCI_hNP1_Casp3_7: CCTE's Caspase-Glo 3/7 Assay in human neuroprogenitor cells for Apoptosis, Mundy Lab (AID 2284240)
Procedure, shortened: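 Neuroepithelial-lineage stem cells from WA09 embryonic cells were treated with chemicals after 40–44 h of culture. Twenty-four hours later, caspase-3/7 activation was detected luminescently after a 30 min room-temperature reagent step, with DMSO as baseline.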

[13] = CCTE_Mundy_HCI_hNP1_CellTiter: CCTE's Cell Titer-Glo 2 Assay in human neuroprogenitor cells for Viability, Mundy Lab (AID 2284241; active = hit-call score of the fitted dose curve at least 0.9, where 1 is the maximum;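 note: a hit is a drop in ATP luminescence versus DMSO meaning reduced viability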)
Procedure, shortened: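 Measures ATP content in human neural progenitors derived from WA09 embryonic cells. Read-out at 26.5 hours after dosing, with DMSO serving as the negative control and baseline.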

[14] = CCTE_Mundy_HCI_Cortical_Synap_Neur_Matur_NeuronCount: CCTE's Synaptogenesis and Neurite Maturation Assay in rat cortical cells for Neuron Count, Mundy Lab (AID 2284242; active = hit-call score of the fitted dose curve at least 0.9, where 1 is the maximum;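 note: hits reduce neuron count versus DMSO baseline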)
Procedure, shortened: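 Neuron number was scored by automated high-content imaging of Hoechst- and MAP2-labelled rat primary cortical cells. Glial growth was arrested with AraC at DIV 5, compounds were applied from DIV 7, and cultures ended at DIV 12.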

[15] = IUF_NPC2c_oligodendrocyte_migration_120hr: Leibniz Research Institute for Environmental Medicine (IUF) 120-hour Neural Progenitor Cell Migration Assay for Oligodendrocyte Migration (NPC2c) (AID 2284297);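 note: O4-positive oligodendrocyte migration distance divided by radial glia migration distance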
Procedure, shortened: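 hNPC spheres (GW 16-19 cortex), PDL/laminin, DMEM/F12 3:1 + 1% N2, 37C. Dosing day 0–5, half feed day 3, DMSO ≤0.1%. Fixed 120 h; O4 ICC + Hoechst, HCI. Readout: mean oligodendrocyte distance from sphere edge / radial glia distance.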

[16] = IUF_NPC2a_radial_glia_migration_120hr: Leibniz Research Institute for Environmental Medicine (IUF) 120-hour Neural Progenitor Cell Migration Assay for Radial Glia Migration (NPC2a) (AID 2284298)
Procedure, shortened: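 Hoechst-stained nuclei imaged at 120 h; algorithm maps sphere core by densest nuclei, sets migration edge at density threshold, gives radial glia migration distance (um) per well vs DMSO. hNPC spheres (0.3 mm), PDL/laminin, DMEM/F12 3:1 + 1% N2.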

[17] = IUF_NPC2a_radial_glia_migration_72hr: Leibniz Research Institute for Environmental Medicine (IUF) 72-hour Neural Progenitor Cell Migration Assay for Radial Glia Migration (NPC2a) (AID 2284299)
Procedure, shortened: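 Primary hNPC spheres, fetal brain GW 16-19, on PDL/laminin; DMEM/F12 3:1 + 1% N2. Compound dosed day 0, 7 conc. + SC, half-medium refresh day 3. 72 h brightfield, migration distance core-to-front (um), 4 directions averaged.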

[18] = IUF_NPC2b_neuronal_migration_120hr: Leibniz Research Institute for Environmental Medicine (IUF) 120-hour Neural Progenitor Cell Migration Assay for Neuron Migration (NPC2b) (AID 2284300)
Procedure, shortened: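 hNPC spheres, PDL/laminin, DMEM:F12 3:1 + 1% N2, 37C/5% CO2; 7 concentrations + solvent control (DMSO ≤0.1%), 5 d exposure, half-feed day 3. Fix 120 h, TUBB3 ICC, HCI: mean neuron migration distance ÷ glia distance.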

[19] = IUF_NPC3_neuronal_differentiation_120hr: Leibniz Research Institute for Environmental Medicine (IUF) 120-hour Neuronal Differentiation Assay (NPC3) (AID 2284301)
Procedure, shortened: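 Primary human fetal neural progenitor spheres (GW 16-19, 0.3 mm) plated on poly-D-lysine/laminin in N2 medium, exposed from day 0 for 120 h with half-medium refresh at day 3. TUBB3+ cells as percent of Hoechst nuclei in migration area; DMSO baseline.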

[20] = IUF_NPC4_neurite_length_120hr: Leibniz Research Institute for Environmental Medicine (IUF) 120-hour Neuronal Morphology Assay for Neurite Length (NPC4) (AID 2284302)
Procedure, shortened: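 Human fetal cortex (GW 16-19) neural progenitor spheres, 0.3 mm, were plated on poly-D-lysine/laminin in N2 differentiation medium and exposed from day 0 for 120 h, half-feeding at day 3. Mean TUBB3+ neurite length (µm) came from skeletonized images, relative to DMSO.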

[21] = IUF_NPC4_neurite_area_120hr: Leibniz Research Institute for Environmental Medicine (IUF) 120-hour Neuronal Morphology Assay for Neurite Area (NPC4) (AID 2284305; active = hit-call score of the fitted dose curve at least 0.9, where 1 is the maximum)
Procedure, shortened: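 Human fetal cortex-derived neural progenitor spheres (0.3 mm, GW 16-19) plated on poly-D-lysine/laminin in N2 differentiation medium and exposed from day 0 for 120 h across 7 concentrations plus solvent control. Neurite area is mean pixel area per TUBB3-positive neuron via skeletonization, analysed relative to DMSO.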

[22] = IUF_NPC2-5_cytotoxicity_72hr: Cytotoxicity Assessment at 72 hours in the Leibniz Research Institute for Environmental Medicine (IUF) Neural Progenitor Cell Migration and Differentiation Assay for Cytotoxicity (NPC2-5) (AID 2284306; active = hit-call score of the fitted dose curve at least 0.9, where 1 is the maximum;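 note: LDH release into supernatant measured by resorufin fluorescence marking membrane damage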)
Procedure, shortened: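 Human fetal (GW 16-19) neural progenitor spheres, 0.3 mm, plated on poly-D-lysine/laminin in N2 differentiation medium and exposed from day 0 to 7 concentrations plus solvent control (DMSO ≤0.1%). LDH-dependent resazurin-to-resorufin fluorescence in supernatant at 72 h.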

[23] = IUF_NPC2-5_cytotoxicity_120hr: Cytotoxicity Assessment at 120 hours in the Leibniz Research Institute for Environmental Medicine (IUF) Neural Progenitor Cell Migration and Differentiation Assay (NPC2-5) (AID 2284307; active = hit-call score of the fitted dose curve at least 0.9, where 1 is the maximum;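 for AC50: LDH released into supernatant as membrane damage marker via resorufin fluorescence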)
Procedure, shortened: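 hNPC spheres on PDL/laminin, N2 medium, 37C; 7 concs + solvent control, DMSO ≤0.1%; 5-day exposure, half medium changed day 3. LDH in supernatant at 120 h, resazurin→resorufin fluorescence, gain-of-signal.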

[24] = IUF_NPC2-5_cell_number_120hr: Cell Number Assessment at 120 hours in the Leibniz Research Institute for Environmental Medicine (IUF) Neural Progenitor Cell Migration and Differentiation Assay (NPC2-5) (AID 2284308);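 note: count of Hoechst-stained nuclei in migration zone around plated human neural progenitor spheres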
Procedure, shortened: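 Hoechst-stained nuclei within the migration area were counted by automated high content imaging after 120 h. Single hNPC spheres differentiated on poly-D-lysine/laminin in DMEM/F12 (3:1) with 1% N2, compound present throughout, DMSO ≤0.1%.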

[25] = IUF_NPC2-5_viability_120hr: Viability Assessment at 120 hours in the Leibniz Research Institute for Environmental Medicine (IUF) Neural Progenitor Cell Migration and Differentiation Assay (NPC2-5) (AID 2284312)
Procedure, shortened: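 Human fetal (GW 16-19) neural progenitor spheres of 0.3 mm were plated on poly-D-lysine/laminin in N2 differentiation medium and exposed from day 0 for 120 h, with half-medium refresh at day 3. Viability was read as alamar blue resazurin-to-resorufin fluorescence against DMSO.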

[26] = TAMU_PeakParms_SingleDonor1434_Asystole: Texas A&M University (TAMU) 1.5-hr Human Induced Pluripotent Stem Cell (iPSC)-derived Cardiomyocytes Calcium (Ca+2) Flux Assay for Cardiotoxicity: Asystole (quiescence of beating) (AID 2284328; active = hit-call score of the fitted dose curve at least 0.9, where 1 is the maximum)
Procedure, shortened: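 Human iPSC-derived cardiomyocytes (donor 1434) were exposed to 0.2, 1, 10 and 100 uM compound in 0.5% DMSO for 90 min at 37C. Ca2+-dye fluorescence gave average peak frequency; POD is EC95, a 95% beat-rate drop versus DMSO.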

[27] = IUF_NPC1_cytotoxicity_72hr: Cytotoxicity Assessment at 72 hours in the Leibniz Research Institute for Environmental Medicine (IUF) Neural Progenitor Cell Proliferation Assay (NPC1) (AID 2284332; active = hit-call score of the fitted dose curve at least 0.9, where 1 is the maximum;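 note: rising LDH signal means more cytotoxicity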)
Procedure, shortened: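 Spheres of primary human neural progenitors are plated one per well on day 0 in growth-factor medium and dosed at once. After three days at 37C, supernatant LDH is measured fluorimetrically via resazurin reduction.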

[28] = CCTE_Mundy_HCI_iCellGluta_NOG_NeuronCount: CCTE's Neurite Outgrowth Assay in iCellGluta cells for Neuron Count, Mundy Lab (AID 2284340; active = hit-call score of the fitted dose curve at least 0.9, where 1 is the maximum;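 note: cells fixed about 48 h after compound addition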)
Procedure, shortened: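 Neuron count read by automated high-content imaging of Hoechst 33342 and betaIII-tubulin/Alexa Fluor-488 labelling in human iPSC glutamatergic neurons. Activity fitted relative to DMSO.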

[29] = CCTE_Mundy_HCI_iCellGluta_NOG_NeuriteCount: CCTE's Neurite Outgrowth Assay in iCellGluta cells for Neurite Count, Mundy Lab (AID 2284342; active = hit-call score of the fitted dose curve at least 0.9, where 1 is the maximum;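 note: chemical exposure about 48 hours starting 2 hours after plating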)

Measured: AC50

[CH3][Hg][Cl]
inactive: [7] | [15] | [18] | [22] | [23] | [25] | [26] | [27]
active: [1] 576 nM | [2] 21.2 µM | [3] 582 nM | [4] 118 nM | [5] 99 nM | [6] 172 nM | [8] 2.12 µM | [9] 381 nM | [10] 5 µM | [11] 8.35 µM | [12] 1.15 µM | [13] 9.57 µM | [14] 850 nM | [15] 128 nM | [16] 1.05 µM and 160 nM | [17] 1.11 µM and 255 nM | [18] 138 nM | [19] 325 nM and 124 nM | [20] 298 nM and 69.7 nM | [21] 629 nM and 78.3 nM | [23] 275 nM | [24] 823 nM and 130 nM | [25] 276 nM | [28] 80.6 nM | [29] 96.5 nM
